# Structures can show the parent of a compound that is named as a salt.
# Test system: HL-1
# Experiment: relative cell viability (CellTiter-Glo) vs DMSO control (% of DMSO control); higher = more viable cells
# Summary of the method: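 Cell viability, normalised to vehicle-treated control cells, was read by CellTiter-Glo luminescence. For this, HL-1 mouse atrial cardiomyocytes were plated at 1000 cells per well in 384-well plates alongside compounds at 40, 200, 1000 or 5000 nM in 0.01% DMSO. After a day, plates either spent 48 h in a hypoxic workstation at 1% O2 and then 24 h reoxygenating in a normal incubator, or remained in normoxia for the same period.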
# [1] = oxygen condition: hypoxia 48 h (1% O2) + reoxygenation 24 h, 40 nM
# [2] = oxygen condition: hypoxia 48 h (1% O2) + reoxygenation 24 h, 200 nM
# [3] = oxygen condition: hypoxia 48 h (1% O2) + reoxygenation 24 h, 1000 nM
# [4] = oxygen condition: hypoxia 48 h (1% O2) + reoxygenation 24 h, 5000 nM
# [5] = oxygen condition: normoxia 72 h, 40 nM
# [6] = oxygen condition: normoxia 72 h, 200 nM
# [7] = oxygen condition: normoxia 72 h, 1000 nM
# [8] = oxygen condition: normoxia 72 h, 5000 nM
SMILES,relative cell viability [1],relative cell viability [2],relative cell viability [3],relative cell viability [4],relative cell viability [5],relative cell viability [6],relative cell viability [7],relative cell viability [8]
COc1nc(N)nc2c1ncn2[C@@H]1O[C@H](CO)[C@@H](O)[C@@H]1O [Nelarabine],113,114,112,112,111,112,108,111
CC(C)(C)NC(=O)[C@H]1CC[C@H]2[C@@H]3CC[C@H]4NC(=O)C=C[C@]4(C)[C@H]3CC[C@]12C [Finasteride],100,106,106,117,115,110,111,113
CN(C)CCC(c1ccccc1)c1ccccn1 (stereo unspecified) [Pheniramine Maleate],102,103,104,117,105,101,104,113
OC(CCN1CCCC1)(c1ccccc1)C1CCCCC1 (stereo unspecified) [Procyclidine HCl],93.1,89.9,85.4,29.9,101,97.7,82.5,30.6
O=S(=O)(O)CCS [Mesna],105,102,116,120,112,109,112,123
CCOC(=O)C1=C(COCCN)NC(C)=C(C(=O)OC)C1c1ccccc1Cl (stereo unspecified) [Amlodipine],102,101,113,100,107,107,93.2,106
Cc1ccc(C(=O)C(C)CN2CCCCC2)cc1 (stereo unspecified) [Tolperisone HCl],107,107,109,108,107,114,81.5,111
COc1cc2nc(N(C)CCCNC(=O)C3CCCO3)nc(N)c2cc1OC (stereo unspecified) [Alfuzosin hydrochloride],103,106,99.9,106,103,107,114,112
C=C1/C(=C\C=C2/CCC[C@]3(C)[C@@H]([C@H](C)/C=C/[C@H](C)C(C)C)CC[C@@H]23)C[C@@H](O)C[C@@H]1O [Doxercalciferol],89.5,88,93.7,88.7,106,99,103,52.4
COc1cc2nc(N3CCN(C(=O)c4ccco4)CC3)nc(N)c2cc1OC [Prazosin HCl],102,101,109,109,101,100,106,109
CC[C@H]1OC(=O)C[C@@H](O)[C@H](C)[C@@H](O[C@@H]2O[C@H](C)[C@@H](O[C@H]3C[C@@](C)(O)[C@@H](O)[C@H](C)O3)[C@H](N(C)C)[C@H]2O)[C@@H](CC=O)C[C@@H](C)C(=O)/C=C/C(C)=C/[C@@H]1CO[C@@H]1O[C@H](C)[C@@H](O)[C@@H](OC)[C@H]1OC [Tylosin tartrate],102,108,99.4,99,101,92.6,100,91.8
CCCCCOC(=O)Nc1nc(=O)n([C@@H]2O[C@H](C)[C@@H](O)[C@H]2O)cc1F [Capecitabine],104,94.1,106,119,105,113,119,129
O=C(O)Cc1ccccc1Nc1c(Cl)cccc1Cl [Diclofenac Diethylamine],103,107,105,113,110,115,120,113
CC(C)NCC(O)COc1ccc(CCOCC2CC2)cc1 (stereo unspecified) [Betaxolol hydrochloride],107,104,106,79.8,105,106,86.5,69.3
O=C[C@H](O)[C@@H](O)[C@H](O)CO [Xylose],106,102,103,111,107,105,112,111
Cc1c(N(C)C)c(=O)n(-c2ccccc2)n1C [Amidopyrine],107,111,109,114,107,105,110,118
CC[C@H]1OC(=O)[C@H](C)[C@@H](O[C@H]2C[C@@](C)(OC)[C@@H](O)[C@H](C)O2)[C@H](C)[C@@H](O[C@@H]2O[C@H](C)C[C@H](N(C)C)[C@H]2O)[C@](C)(O)C[C@@H](C)/C(=N\OCOCCOC)[C@H](C)[C@@H](O)[C@]1(C)O [Roxithromycin],101,106,101,106,101,100,103,112
